Measurements from PubChem BioAssay (NCATS).
Inconclusive results are not listed. The source made the active and inactive calls. Calls come from the whole dose curve; as a rule, active = well fitted inhibition curve with a large enough effect; inconclusive = small, poorly fitted or top-dose-only effect; inactive = flat fitted curve, though single readings scatter.

What was measured:
PAD = experiment: qHTS profiling for inhibitors of Plasmodium falciparum proliferation (AID 504749);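 note: 0% = DMSO vehicle and full inhibition = artemisinin control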; settings: P. falciparum in erythrocytes, SYBR Green DNA, 72 h; series mostly up to 28.7 µM
Method in brief: (§1)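 Infected RBCs, 0.3% parasitemia/2.5% Hct final; cpd 72 h, 37 C, 5% CO2; lysis buffer with saponin/triton/SYBR Green I, o/n RT dark; FI 485/535; norm. to artemisinin (0.29 uM) and DMSO.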

PC15 = experiment: as above; settings: P. falciparum in erythrocytes, SYBR Green DNA, 72 h; series mostly up to 28.7 µM
Method in brief: as §1

PC26 = experiment: as above; settings: P. falciparum in erythrocytes, SYBR Green DNA, 72 h; series mostly up to 28.7 µM
Method in brief: as §1

PC49 = experiment: as above; settings: P. falciparum in erythrocytes, SYBR Green DNA, 72 h; series mostly up to 28.7 µM
Method in brief: as §1

SC27B = experiment: as above; settings: P. falciparum in erythrocytes, SYBR Green DNA, 72 h; series mostly up to 28.7 µM
Method in brief: as §1

TAB109 = experiment: as above; settings: P. falciparum in erythrocytes, SYBR Green DNA, 72 h; series mostly up to 28.7 µM
Method in brief: as §1

TAB113 = experiment: as above; settings: P. falciparum in erythrocytes, SYBR Green DNA, 72 h; series mostly up to 28.7 µM
Method in brief: as §1

TAB165 = experiment: as above; settings: P. falciparum in erythrocytes, SYBR Green DNA, 72 h; series mostly up to 28.7 µM
Method in brief: as §1

W2 = experiment: as above; settings: P. falciparum in erythrocytes, SYBR Green DNA, 72 h; series mostly up to 28.7 µM
Method in brief: as §1

CRL-7250 = normal cell line; experiment: Cytotoxic Profiling of Annotated Libraries Using Quantitative High-Throughput Screening (AID 1296008); settings: Five cell lines viability, CellTiter-Glo ATP luminescence, 48-72 h; stronger effect = lower value; for max response: % is set by controls: 0 for no effect and ±100 for the full control effect
Method in brief: (§2)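 Cytotoxicity was measured as CellTiter-Glo ATP luminescence, read after 10 min at room temperature. Compound treatment of the cells lasted 48 or 72 hr at 37 degrees Celsius in a qHTS format.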

HEK293 = experiment: as above; settings: Five cell lines viability, CellTiter-Glo ATP luminescence, 48-72 h; stronger effect = lower value
Method in brief: as §2

HaCat [1] = experiment: as above; settings: Five cell lines viability, CellTiter-Glo ATP luminescence, 48-72 h; stronger effect = lower value
Method in brief: as §2

KB-3-1 = experiment: as above; settings: Five cell lines viability, CellTiter-Glo ATP luminescence, 48-72 h, stronger effect = lower value
Method in brief: as §2

NIH3T3 = experiment: as above; settings: Five cell lines viability, CellTiter-Glo ATP luminescence, 48-72 h; stronger effect = lower value
Method in brief: as §2

HACAT [2] = experiment: qHTS assay to identify novel small-molecules to repurpose for Merkel cell carcinoma treatment (AID 1296009); settings: MCC and control cell lines, CellTiter-Glo viability, 72 h; at 44.8 µM (top of the series) unless noted
Method in brief: (§3)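 72 hr, 37 degree celsius; NPC 8-pt / MIPE 11-pt dose response; compound pinned in DMSO; CellTiter-Glo, 10 min RT, luminescence; normalized to no-cell and DMSO controls.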

MCC-13 = experiment: as above; settings: MCC and control cell lines, CellTiter-Glo viability, 72 h; series mostly up to 46 µM
Method in brief: as §3

MCC-26 = experiment: as above; settings: MCC and control cell lines, CellTiter-Glo viability, 72 h; series mostly up to 46 µM
Method in brief: as §3

MKL-1 = experiment: as above; settings: MCC and control cell lines, CellTiter-Glo viability, 72 h; series mostly up to 46 µM
Method in brief: as §3

MKL-2 = experiment: as above; settings: MCC and control cell lines, CellTiter-Glo viability, 72 h; series mostly up to 46 µM
Method in brief: as §3
Note: nearly all actives have a fitted effect of over 60% in size.

COc1ccc(C(=O)NCc2ccc(OCCN(C)C)cc2)cc1OC
inactive: Potency (PAD) | Potency (PC15) | Potency (PC26) | Potency (PC49) | Potency (SC27B) | Potency (TAB109) | Potency (TAB113) | Potency (TAB165) | Potency (W2) | outcome (CRL-7250) | max response (HEK293) -0.933% | outcome (HaCat [1]) | max response (KB-3-1) 3.28% | max response (NIH3T3) -3.79% | outcome (HACAT [2]) | outcome (MCC-13) | outcome (MCC-26) | outcome (MKL-1) | outcome (MKL-2)

CN/C(=C\[N+](=O)[O-])NCCSCc1csc(CN(C)C)n1
inactive: Potency (PAD) | Potency (PC15) | Potency (PC26) | Potency (PC49) | Potency (SC27B) | Potency (TAB109) | Potency (TAB113) | Potency (TAB165) | Potency (W2) | max response (CRL-7250) -2.16% | max response (HEK293) -19.8% | outcome (HaCat [1]) | max response (KB-3-1) 8.03% | max response (NIH3T3) 0.469% | outcome (HACAT [2]) | outcome (MCC-13) | outcome (MCC-26) | outcome (MKL-1) | outcome (MKL-2)

O=C(O)c1ccc[n+]([O-])c1
inactive: Potency (PAD) | Potency (PC15) | Potency (PC26) | Potency (PC49) | Potency (SC27B) | Potency (TAB109) | Potency (TAB113) | Potency (TAB165) | Potency (W2) | outcome (CRL-7250) | max response (HEK293) -0.144% | outcome (HaCat [1]) | max response (KB-3-1) -1.65% | outcome (NIH3T3) | outcome (HACAT [2]) | outcome (MCC-13) | outcome (MCC-26) | outcome (MKL-1) | outcome (MKL-2)

CC1CCc2cc(F)cc3c(=O)c(C(=O)O)cn1c23 (stereo not drawn)
inactive: Potency (PAD) | Potency (PC15) | Potency (PC26) | Potency (PC49) | Potency (SC27B) | Potency (TAB109) | Potency (TAB113) | Potency (TAB165) | Potency (W2) | outcome (CRL-7250) | max response (HEK293) -3.78% | outcome (HaCat [1]) | max response (KB-3-1) -6.7% | max response (NIH3T3) -1.98% | outcome (HACAT [2]) | outcome (MCC-13) | outcome (MCC-26) | outcome (MKL-1) | outcome (MKL-2)

CCOC(=O)c1cccnc1
inactive: Potency (PAD) | Potency (PC15) | Potency (PC26) | Potency (PC49) | Potency (SC27B) | Potency (TAB109) | Potency (TAB113) | Potency (TAB165) | Potency (W2) | max response (CRL-7250) -2.26% | max response (HEK293) -0.734% | outcome (HaCat [1]) | max response (KB-3-1) 2.38% | max response (NIH3T3) 2.73% | outcome (HACAT [2]) | outcome (MCC-13) | outcome (MCC-26) | outcome (MKL-1) | outcome (MKL-2)

CCOC(=O)[C@H](CCc1ccccc1)N[C@@H](C)C(=O)N1CCC[C@H]1C(=O)O
inactive: Potency (PAD) | Potency (PC15) | Potency (PC26) | Potency (PC49) | Potency (SC27B) | Potency (TAB109) | Potency (TAB113) | Potency (TAB165) | Potency (W2) | max response (CRL-7250) 2.02% | max response (HEK293) -1.68% | outcome (HaCat [1]) | max response (KB-3-1) 7.19% | outcome (NIH3T3) | outcome (HACAT [2]) | outcome (MCC-13) | outcome (MCC-26) | outcome (MKL-1) | outcome (MKL-2)

CC(=O)Nc1ccccc1
inactive: Potency (PAD) | Potency (PC15) | Potency (PC26) | Potency (PC49) | Potency (SC27B) | Potency (TAB109) | Potency (TAB113) | Potency (TAB165) | Potency (W2) | max response (CRL-7250) 2.87% | max response (HEK293) -7.78% | outcome (HaCat [1]) | max response (KB-3-1) 12.7% | outcome (NIH3T3) | outcome (HACAT [2]) | outcome (MCC-13) | outcome (MCC-26) | outcome (MKL-1) | outcome (MKL-2)

CN1CCCN=C1COC(=O)C(O)(c1ccccc1)C1CCCCC1 (stereo not drawn)
inactive: Potency (PAD) | Potency (PC15) | Potency (PC26) | Potency (PC49) | Potency (SC27B) | Potency (TAB109) | Potency (TAB113) | Potency (TAB165) | Potency (W2) | max response (CRL-7250) -8.2% | max response (HEK293) -8.47% | outcome (HaCat [1]) | max response (KB-3-1) -13.9% | outcome (NIH3T3) | outcome (HACAT [2]) | outcome (MCC-13) | outcome (MCC-26) | outcome (MKL-1) | outcome (MKL-2)

NS(=O)(=O)c1ccc(C(=O)O)cc1
inactive: Potency (PAD) | Potency (PC15) | Potency (PC26) | Potency (PC49) | Potency (SC27B) | Potency (TAB109) | Potency (TAB113) | Potency (TAB165) | Potency (W2) | max response (CRL-7250) -10.9% | max response (HEK293) -0.608% | outcome (HaCat [1]) | max response (KB-3-1) 9.5% | max response (NIH3T3) 1.17% | outcome (HACAT [2]) | outcome (MCC-13) | outcome (MCC-26) | outcome (MKL-1) | outcome (MKL-2)

CC(=O)NS(=O)(=O)c1ccc(N)cc1
inactive: Potency (PAD) | Potency (PC15) | Potency (PC26) | Potency (PC49) | Potency (SC27B) | Potency (TAB109) | Potency (TAB113) | Potency (TAB165) | Potency (W2) | max response (CRL-7250) -3.19% | max response (HEK293) -5.52% | outcome (HaCat [1]) | max response (KB-3-1) 3.12% | max response (NIH3T3) -1.48% | outcome (HACAT [2]) | outcome (MCC-13) | outcome (MCC-26) | outcome (MKL-1) | outcome (MKL-2)

NC(N)=NS(=O)(=O)c1ccc(N)cc1
inactive: Potency (PAD) | Potency (PC15) | Potency (PC26) | Potency (PC49) | Potency (SC27B) | Potency (TAB109) | Potency (TAB113) | Potency (TAB165) | Potency (W2) | outcome (CRL-7250) | max response (HEK293) -6.28% | outcome (HaCat [1]) | max response (KB-3-1) 15.5% | outcome (NIH3T3) | outcome (HACAT [2]) | outcome (MCC-13) | outcome (MCC-26) | outcome (MKL-1) | outcome (MKL-2)

COc1nccnc1NS(=O)(=O)c1ccc(N)cc1
inactive: Potency (PAD) | Potency (PC15) | Potency (PC26) | Potency (PC49) | Potency (SC27B) | Potency (TAB109) | Potency (TAB113) | Potency (TAB165) | Potency (W2) | max response (CRL-7250) 3.15% | max response (HEK293) 4.9% | outcome (HaCat [1]) | max response (KB-3-1) -12% | outcome (NIH3T3) | outcome (HACAT [2]) | outcome (MCC-13) | outcome (MCC-26) | outcome (MKL-1) | outcome (MKL-2)
